This passage reports growth inhibition results from PubChem BioAssay (NCI).

Experiment [1] in a line: NCI Yeast Anticancer Drug Screen. Data for the rad50 strain (AID 155).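 Note: 0% = growth of vehicle-only cultures of the same strain.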 To be noted: S. cerevisiae rad50 strain growth inhibition; at 50.0 µM; hits give high values. The gist of the method: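 DNA repair mutant yeast, compound exposure, growth read-out; inhibition is taken relative to vehicle.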
Experiment [2] is described as follows: NCI Yeast Anticancer Drug Screen. Data for the mec2-1 strain (AID 157). To be noted: S. cerevisiae mec2-1 strain, at 50.0 µM, hits give high values. In a few lines:
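Using mec2-1 yeast: add compound, measure growth, express inhibition versus vehicle-treated cultures.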

The nature of experiment [3]: NCI Yeast Anticancer Drug Screen. Data for the sgs1 mgt1 strain (AID 161).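 Note: 0% = growth of cultures given vehicle only.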 To be noted: S. cerevisiae sgs1 mgt1 strain, at 50.0 µM, hits give high values. The gist of the method:
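Compounds are added to genetically altered yeast, and growth is compared with cultures given vehicle alone to give percent inhibition.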

Experiment [4] in a line: NCI Yeast Anticancer Drug Screen. Data for the cln2 rad14 strain (AID 165).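 Note: 0% = growth equal to vehicle treated cultures.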 As to conditions: S. cerevisiae cln2 rad14 strain, at 50.0 µM, hits give high values. The gist of the method:
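Yeast strain cln2 rad14, bearing defects in cell cycle control and DNA repair, serves as the test system; values reflect growth inhibition compared with vehicle.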

A short description of experiment [5]: NCI Yeast Anticancer Drug Screen. Data for the bub3 strain (AID 167). To be noted: S. cerevisiae bub3 mutant strain, at 50.0 µM, hits give high values. In a few lines: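 In this screen, a yeast mutant lacking normal mitotic checkpoint function is challenged with compound. Relative growth versus vehicle gives the inhibition value.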
Experiment [6] in a line: NCI Yeast Anticancer Drug Screen. Data for the mlh1 rad18 strain (AID 175). To be noted: S. cerevisiae mlh1 rad18 strain growth inhibition; at 50.0 µM; hits give high values. The gist of the method: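 Steps: expose repair-defective yeast to compound; measure growth; express inhibition against vehicle-treated controls.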

The panel holds about 79,000 compounds, 15% with a hit somewhere; the sample as a whole holds those more often. Values without a mark were called inactive. The source made the active and inactive calls. Cut-off read from the data, not from the text of the source: active = growth inhibition above about 70%; inactive = the rest.

Regarding `CC(=O)N=C1N(/C=C2\C(=O)Oc3ccccc3C2=O)C(=O)/C(=C/c2ccc(NC(C)=O)cc2)N1C`, the growth inhibition is -32.8% in experiment [1]; -26.3% in experiment [2]; 34.2% in experiment [3]; 7.7% in experiment [4]; -31.1% in experiment [5]; -12.3% in experiment [6].
As to `COc1ccccc1-c1ccc([N+](=O)[O-])cc1[N+](=O)[O-]`, the growth inhibition in experiment [1] was 18.9%; in experiment [2], -5.7%; in experiment [3], -1.9%; in experiment [4], 8.65%; in experiment [5], 22.2%; in experiment [6], 14.8%.
In the case of `O=[N+]([O-])c1ccc(I)c(I)c1`, the growth inhibition was -20.8% in experiment [1]; -3.8% in experiment [2]; 0.1% in experiment [3]; -43.2% in experiment [4]; -0.45% in experiment [5]; 7.85% in experiment [6].
With `[Cl][Pt+2][Cl].[NH-]CC(O)c1ccc2oc3ccccc3c2c1.[NH-]CC(O)c1ccc2oc3ccccc3c2c1` (stereo unspecified), the growth inhibition in experiment [1] was -23.3%; in experiment [2] it was -11.2%; in experiment [3], -30.6%; in experiment [4] it was -21.1%; in experiment [5], 7.35%; in experiment [6], 17.6%.
In the case of `O=C(O)C1(c2ccccc2)CC1`, the growth inhibition was 8.5% in experiment [1]; -7% in experiment [2]; 13.1% in experiment [3]; 2.45% in experiment [4]; 15.9% in experiment [5]; 7.85% in experiment [6].
As for `CCOC(=O)C(Cc1ccccc1Cl)(Cc1ccccc1Cl)c1ccccc1`, the growth inhibition in experiment [1] is 7.15%; in experiment [2] it was -17.1%; in experiment [3], -10.5%; in experiment [4], -79.5%; in experiment [5], -4.95%; in experiment [6], 1.3%.
Turning to `O=C1CC(=O)C(C(=O)c2ccccc2)N1` (stereo unspecified), the growth inhibition was 18.3% in experiment [1]; 8.55% in experiment [2]; 5.3% in experiment [3]; 1.8% in experiment [4]; 7.8% in experiment [5]; -2.45% in experiment [6].
As to `CC(C)C(/C=C/c1ccccc1)=N\NC(=S)NN`, the growth inhibition in experiment [1] is -5.25%; in experiment [2], -5.9%; in experiment [3] it was 17.1%; in experiment [4], 13.4%; in experiment [5], 26.6%; in experiment [6], 32.4%.
As for `CCOC(=O)NC(=S)Nc1cn(C)cc1[N+](=O)[O-]`, the growth inhibition in experiment [1] is 3.2%; in experiment [2], -5.9%; in experiment [3], 8.8%; in experiment [4], 1.9%; in experiment [5] it was 3.65%; in experiment [6], 11.7%.
Turning to `O=C(Nc1ccc(Br)cn1)c1sc2ccccc2c1Cl`, the growth inhibition was 8.2% in experiment [1]; -9.7% in experiment [2]; 26.6% in experiment [3]; 19.4% in experiment [4]; 16.4% in experiment [5]; 14.2% in experiment [6].
In the case of `CCOC(=O)C1=C(O)C(=O)N(Cc2ccccc2)C1`, the growth inhibition in experiment [1] is -4.65%; in experiment [2], -29.6%; in experiment [3], 14.3%; in experiment [4] it was -0.7%; in experiment [5], 49.5%; in experiment [6], -23.8%.
Turning to `C[C@]12CC[C@@H]3c4ccc(OCCCO)c([N+](=O)[O-])c4CC[C@H]3[C@@H]1CCC2=O`, the growth inhibition in experiment [1] is 16.3%; in experiment [2], 6.8%; in experiment [3], 17.7%; in experiment [4], 12.4%; in experiment [5], -0.5%; in experiment [6] it was 16%.
In the case of `NS(=O)(=O)c1cc2c(cc1Cl)NC(Cc1ccccc1)NS2(=O)=O` (stereo unspecified), the growth inhibition in experiment [1] is -20.7%; in experiment [2] it was -4.55%; in experiment [3] it was -9.45%; in experiment [4] it was -7.2%; in experiment [5], 0.2%; in experiment [6], 18.4%.
Consider `Cc1cc(Cl)ccc1NC(=O)/C(=N\NC(C)(C)C)C(C#N)c1nc(-c2ccc([N+](=O)[O-])cc2)cs1` (stereo unspecified), for which the growth inhibition in experiment [1] is 23.8%; in experiment [2], 8.95%; in experiment [3], 3.85%; in experiment [4], 25.7%; in experiment [5], 4.25%; in experiment [6] it was -10.8%.
Consider `CC(=O)N=c1ccc2nc(N)nn(O)c-2c1`, for which the growth inhibition in experiment [1] is 9.5%; in experiment [2], 0.05%; in experiment [3], -10.4%; in experiment [4] it was -4.95%; in experiment [5] it was -33.6%; in experiment [6] it was -26.6%.
Consider `N#Cc1nc(CC(=O)c2ccc(Cl)c(Cl)c2)c(CC(=O)c2ccc(Cl)c(Cl)c2)nc1C#N`, for which the growth inhibition in experiment [1] is 12.1%; in experiment [2] it was 10.4%; in experiment [3] it was 9.2%; in experiment [4], 31.4%; in experiment [5], 27.6%; in experiment [6], 20.2%.
In the case of `O=c1[nH]c2ccccc2c(=O)n1CCCN1CCN(c2cccc(Cl)c2)CC1`, the growth inhibition in experiment [1] is 22%; in experiment [2], 12.4%; in experiment [3], 33.8%; in experiment [4] it was -23.4%; in experiment [5] it was 15.8%; in experiment [6], 14.8%.
Regarding `CC(C)CCN(C(=O)CCl)c1ccccc1`, the growth inhibition in experiment [1] was 59%; in experiment [2], 32.6%; in experiment [3], 52.4%; in experiment [4], 15.1%; in experiment [5], 33.5%; in experiment [6] it was 63.8%.
`CC1C(C)(C)P(=O)(OCCOP2(=O)C(C)(C)C(C)C2(C)C)C1(C)C` (stereo unspecified): the growth inhibition was 35% in experiment [1]; -0.85% in experiment [2]; 22.2% in experiment [3]; -9.6% in experiment [4]; 3.75% in experiment [5]; 7.25% in experiment [6].
With `CN(C)CCSc1n[nH]c(=O)[nH]c1=O`, the growth inhibition was 2.4% in experiment [1]; -6.35% in experiment [2]; -7.35% in experiment [3]; -23.4% in experiment [4]; -16.1% in experiment [5]; -3.45% in experiment [6].
Turning to `O=C(COc1ccc(Cl)c(Cl)c1)NCc1cccc(NC(=O)CBr)c1`, the growth inhibition in experiment [1] was 99.2% (active); in experiment [2] it was 99.5% (active); in experiment [3], 45.2%; in experiment [4] it was 99.5% (active); in experiment [5], 99.2% (active); in experiment [6], 99.2% (active).
